# Out of some 85,000 compounds screened, about 440 (0.52%) showed an effect of 50% or more. Only a selection was taken, and strong results are over-represented in it overall.
# Test: In vitro enzyme assay to detect hydrolysis of chlorophenol red-beta-D-[…] directly proportional to the number of Toxoplasma stably expressing beta-galactosidase
# Format: functional, organism-based, Toxoplasma gondii
# Parameters: scale not given: in the data most compounds retested in dose-response had high values
Compound,Percent Effect (50 µM) [%],Percent Effect (10 µM) [%]
CO[C@@H]1CCN(Cc2ccccn2)[C@@H]2CN(Cc3ccco3)C[C@@H]21.O=C(O)C(F)(F)F.O=C(O)C(F)(F)F.O=C(O)C(F)(F)F,–,93.58
O=C1CC(c2cccnc2)=NCCN1,42.08,–
Cc1nc(CO[C@H]2CN(Cc3ccccn3)[C@@H]3CCCO[C@H]23)cs1.O=C(O)C(F)(F)F.O=C(O)C(F)(F)F,–,12.48
NCCc1ccc(C(F)(F)F)cn1,-0.7951,–
CN1CCN(c2cccc(C#N)n2)CC1,4.938,–
NCCc1ccc(Cl)s1,19.11,–
Cn1c(CCN2CCN(c3ccc(O)cc3)CC2)nc2ccccc21,–,79.1
Cc1noc(C)c1CC(=O)N1CCN(C(C)(C)C)CC1,6.08,–
O=C(C[C@H]1[C@H]2CN(Cc3ccncc3)C[C@@H]12)N1CCCC1.O=C(O)C(F)(F)F.O=C(O)C(F)(F)F,–,-5.891
CCC(C)Cn1nc(COC)oc1=O (configuration not stated),3.972,–
Cc1ncc(C(=O)N2C[C@@H]3CCCN[C@@H]3C2)cn1,-7.245,–
CCC(O)CN1CCN(C(=O)Cc2cc(C)ccc2OC)CC1 (configuration not stated),–,16.53
O=C(N[C@H]1COC[C@@H]1N1CCCC1)c1c[nH]nc1C1CCCCC1,–,7.68
COC[C@H]1CCC[C@]12CN(Cc1cccc(C)n1)CCO2,–,72.48
Cc1nc(C(=O)N[C@H]2COC[C@@H]2N2CCCCC2)cs1,–,24.19
CC1CN(C)CCC1=O (configuration not stated),95.15,–
Fc1cnc(N2CCC3(CC2)CN(Cc2cccs2)CCO3)nc1.O=C(O)C(F)(F)F.O=C(O)C(F)(F)F,–,21.36
Cc1ccc([C@@H](O)CN)cc1,-14.41,–
COc1ccc(C)cc1CC(=O)N1CCN(CC(C)O)CC1 (configuration not stated),–,-5.451
CCCN1CCN(Cc2nccn2C)CC1,5.907,–
CC(=O)N1CCC2(CC1)c1ncc(-c3cccnc3)n1CCN2C,–,-29.38
CN1CCCN(C(=O)COc2ccc(C#N)cc2)CC1,10.92,–
